Legend:
[1] = target: T1, Serine/threonine-protein kinase TBK1 (Homo sapiens) (UniProt Q9UHD2); settings: at 10 µM
T1 sequence (whole entry): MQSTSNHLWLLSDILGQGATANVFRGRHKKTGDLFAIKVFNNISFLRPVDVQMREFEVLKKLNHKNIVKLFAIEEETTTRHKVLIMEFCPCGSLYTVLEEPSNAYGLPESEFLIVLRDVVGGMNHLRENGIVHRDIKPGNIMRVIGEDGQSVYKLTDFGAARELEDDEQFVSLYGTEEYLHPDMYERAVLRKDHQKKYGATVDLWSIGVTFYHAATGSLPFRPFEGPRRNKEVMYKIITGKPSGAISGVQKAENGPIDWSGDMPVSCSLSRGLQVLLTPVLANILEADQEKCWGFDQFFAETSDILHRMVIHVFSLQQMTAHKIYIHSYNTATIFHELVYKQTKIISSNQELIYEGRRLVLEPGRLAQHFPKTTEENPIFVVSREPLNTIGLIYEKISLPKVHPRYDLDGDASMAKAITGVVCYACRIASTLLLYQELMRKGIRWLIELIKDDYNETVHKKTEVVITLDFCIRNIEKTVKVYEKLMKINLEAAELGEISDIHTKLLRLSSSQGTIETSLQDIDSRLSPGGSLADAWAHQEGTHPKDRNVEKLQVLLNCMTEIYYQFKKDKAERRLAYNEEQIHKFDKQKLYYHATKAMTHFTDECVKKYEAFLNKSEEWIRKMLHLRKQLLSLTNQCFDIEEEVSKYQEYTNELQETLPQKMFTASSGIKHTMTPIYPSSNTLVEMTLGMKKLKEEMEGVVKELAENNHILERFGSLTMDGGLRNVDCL

[2] = target: T2, TGF-beta receptor type-1 (Homo sapiens) (UniProt P36897); settings: at 1 µM
T2 sequence (whole entry): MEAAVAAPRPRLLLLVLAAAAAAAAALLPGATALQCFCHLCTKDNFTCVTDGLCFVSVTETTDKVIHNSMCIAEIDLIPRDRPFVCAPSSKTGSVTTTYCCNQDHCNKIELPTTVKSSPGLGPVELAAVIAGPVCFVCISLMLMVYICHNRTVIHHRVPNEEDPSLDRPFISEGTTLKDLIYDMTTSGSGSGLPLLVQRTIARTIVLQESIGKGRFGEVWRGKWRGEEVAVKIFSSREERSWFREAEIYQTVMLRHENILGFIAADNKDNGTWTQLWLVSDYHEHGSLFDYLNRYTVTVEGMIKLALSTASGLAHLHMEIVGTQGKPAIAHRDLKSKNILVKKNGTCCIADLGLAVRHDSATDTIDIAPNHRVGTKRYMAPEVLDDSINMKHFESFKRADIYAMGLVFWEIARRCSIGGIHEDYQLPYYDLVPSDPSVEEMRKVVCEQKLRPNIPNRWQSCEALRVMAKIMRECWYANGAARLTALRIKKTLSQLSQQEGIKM

[3] = target: T2, TGF-beta receptor type-1 (Homo sapiens); settings: at 10 µM
[4] = target: Insulin-like growth factor 1 receptor (Homo sapiens) (UniProt P08069); settings: at 1 µM
[5] = target: Insulin-like growth factor 1 receptor (Homo sapiens) (UniProt P08069); settings: at 10 µM
[6] = target: T3, Inhibitor of nuclear factor kappa-B kinase subunit alpha (Homo sapiens) (UniProt O15111); settings: at 1 µM
T3 sequence (whole entry): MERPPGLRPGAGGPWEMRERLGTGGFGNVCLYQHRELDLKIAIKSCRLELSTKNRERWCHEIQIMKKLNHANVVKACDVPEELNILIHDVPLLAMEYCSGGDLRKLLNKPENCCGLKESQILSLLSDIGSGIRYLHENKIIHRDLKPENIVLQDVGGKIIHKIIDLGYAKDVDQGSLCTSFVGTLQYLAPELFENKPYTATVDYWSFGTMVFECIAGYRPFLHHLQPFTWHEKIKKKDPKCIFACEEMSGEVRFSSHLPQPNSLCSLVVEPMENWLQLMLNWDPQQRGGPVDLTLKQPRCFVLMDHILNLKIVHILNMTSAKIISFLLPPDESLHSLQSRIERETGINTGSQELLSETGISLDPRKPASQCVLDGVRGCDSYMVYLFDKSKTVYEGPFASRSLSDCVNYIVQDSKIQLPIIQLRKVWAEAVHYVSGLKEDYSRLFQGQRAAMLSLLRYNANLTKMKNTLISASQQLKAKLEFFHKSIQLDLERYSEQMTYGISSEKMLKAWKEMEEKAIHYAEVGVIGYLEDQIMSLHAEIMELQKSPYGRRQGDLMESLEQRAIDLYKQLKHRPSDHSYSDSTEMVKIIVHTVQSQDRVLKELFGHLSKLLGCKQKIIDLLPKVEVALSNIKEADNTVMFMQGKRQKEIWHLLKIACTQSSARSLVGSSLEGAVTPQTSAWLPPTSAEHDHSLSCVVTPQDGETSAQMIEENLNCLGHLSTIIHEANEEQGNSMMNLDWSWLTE

[7] = target: T3, Inhibitor of nuclear factor kappa-B kinase subunit alpha (Homo sapiens); settings: at 10 µM
[8] = target: T4, Inhibitor of nuclear factor kappa-B kinase subunit beta (Homo sapiens) (UniProt O14920); settings: at 1 µM
T4 sequence (whole entry): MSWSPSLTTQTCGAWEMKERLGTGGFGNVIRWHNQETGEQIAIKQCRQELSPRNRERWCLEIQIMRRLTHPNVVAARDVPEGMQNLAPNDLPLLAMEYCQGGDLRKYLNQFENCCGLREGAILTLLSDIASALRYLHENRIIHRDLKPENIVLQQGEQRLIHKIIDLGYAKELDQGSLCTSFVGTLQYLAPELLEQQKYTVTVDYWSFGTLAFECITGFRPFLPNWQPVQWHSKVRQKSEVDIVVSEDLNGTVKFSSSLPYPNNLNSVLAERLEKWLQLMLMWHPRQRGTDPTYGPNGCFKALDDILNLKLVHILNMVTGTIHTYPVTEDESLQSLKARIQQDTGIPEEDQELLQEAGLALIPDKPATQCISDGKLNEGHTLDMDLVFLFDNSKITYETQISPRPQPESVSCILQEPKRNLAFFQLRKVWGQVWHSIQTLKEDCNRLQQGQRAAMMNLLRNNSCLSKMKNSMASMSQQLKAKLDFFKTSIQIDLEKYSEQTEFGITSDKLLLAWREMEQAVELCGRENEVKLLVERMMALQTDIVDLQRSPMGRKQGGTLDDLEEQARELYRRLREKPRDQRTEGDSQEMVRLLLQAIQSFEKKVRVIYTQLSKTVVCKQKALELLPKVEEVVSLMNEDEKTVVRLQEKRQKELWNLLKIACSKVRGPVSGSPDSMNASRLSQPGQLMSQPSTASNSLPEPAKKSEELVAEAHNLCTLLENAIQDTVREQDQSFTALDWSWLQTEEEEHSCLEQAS

[9] = target: T4, Inhibitor of nuclear factor kappa-B kinase subunit beta (Homo sapiens); settings: at 10 µM
[10] = target: Insulin receptor (Homo sapiens) (UniProt P06213); settings: at 1 µM
[11] = target: Insulin receptor (Homo sapiens) (UniProt P06213); settings: at 10 µM
[12] = target: Insulin receptor (Homo sapiens) (UniProt P06213); settings: at 1 µM; remark: listed apart in the source
[13] = target: Insulin receptor (Homo sapiens) (UniProt P06213); settings: at 10 µM; remark: listed apart in the source
[14] = target: Interleukin-1 receptor-associated kinase 1 (Homo sapiens) (UniProt P51617); settings: at 1 µM
[15] = target: Interleukin-1 receptor-associated kinase 1 (Homo sapiens) (UniProt P51617); settings: at 10 µM
[16] = target: T5, Interleukin-1 receptor-associated kinase 4 (Homo sapiens) (UniProt Q9NWZ3); settings: at 1 µM
T5 sequence (whole entry): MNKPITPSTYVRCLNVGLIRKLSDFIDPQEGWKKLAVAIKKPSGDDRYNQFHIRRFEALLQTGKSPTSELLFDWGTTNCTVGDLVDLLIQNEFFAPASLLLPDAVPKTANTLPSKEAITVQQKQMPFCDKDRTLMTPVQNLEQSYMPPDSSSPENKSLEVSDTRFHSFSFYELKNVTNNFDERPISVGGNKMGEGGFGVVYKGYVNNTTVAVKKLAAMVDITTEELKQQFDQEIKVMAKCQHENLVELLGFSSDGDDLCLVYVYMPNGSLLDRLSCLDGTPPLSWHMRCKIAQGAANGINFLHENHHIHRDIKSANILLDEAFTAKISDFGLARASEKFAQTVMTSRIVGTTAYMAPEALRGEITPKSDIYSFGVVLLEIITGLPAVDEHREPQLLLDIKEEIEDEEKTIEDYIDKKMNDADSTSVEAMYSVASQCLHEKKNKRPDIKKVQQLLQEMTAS

[17] = target: T5, Interleukin-1 receptor-associated kinase 4 (Homo sapiens); settings: at 10 µM
[18] = target: Insulin receptor-related protein (Homo sapiens) (UniProt P14616); settings: at 1 µM
[19] = target: Insulin receptor-related protein (Homo sapiens) (UniProt P14616); settings: at 10 µM
[20] = target: T6, Tyrosine-protein kinase ITK/TSK (Homo sapiens) (UniProt Q08881); settings: at 1 µM
T6 sequence (whole entry): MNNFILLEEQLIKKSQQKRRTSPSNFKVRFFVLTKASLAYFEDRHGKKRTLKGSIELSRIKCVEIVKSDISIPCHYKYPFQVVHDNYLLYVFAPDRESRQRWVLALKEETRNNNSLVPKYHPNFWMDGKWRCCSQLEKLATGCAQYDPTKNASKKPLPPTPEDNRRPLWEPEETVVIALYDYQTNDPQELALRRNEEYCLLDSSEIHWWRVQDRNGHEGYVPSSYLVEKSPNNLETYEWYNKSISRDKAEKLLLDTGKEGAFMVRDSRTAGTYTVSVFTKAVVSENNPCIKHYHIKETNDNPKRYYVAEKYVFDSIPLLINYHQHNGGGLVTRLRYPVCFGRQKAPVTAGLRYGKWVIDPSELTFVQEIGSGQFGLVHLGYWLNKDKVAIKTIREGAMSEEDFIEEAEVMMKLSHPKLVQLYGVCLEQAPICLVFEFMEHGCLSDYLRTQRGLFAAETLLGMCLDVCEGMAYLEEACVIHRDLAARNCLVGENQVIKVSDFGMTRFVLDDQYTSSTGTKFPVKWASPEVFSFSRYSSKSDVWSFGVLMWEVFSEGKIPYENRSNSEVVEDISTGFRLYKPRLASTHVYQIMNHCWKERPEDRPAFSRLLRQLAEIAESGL

Sequence of Insulin-like growth factor 1 receptor (Homo sapiens) (P08069 31-736 limits assumed): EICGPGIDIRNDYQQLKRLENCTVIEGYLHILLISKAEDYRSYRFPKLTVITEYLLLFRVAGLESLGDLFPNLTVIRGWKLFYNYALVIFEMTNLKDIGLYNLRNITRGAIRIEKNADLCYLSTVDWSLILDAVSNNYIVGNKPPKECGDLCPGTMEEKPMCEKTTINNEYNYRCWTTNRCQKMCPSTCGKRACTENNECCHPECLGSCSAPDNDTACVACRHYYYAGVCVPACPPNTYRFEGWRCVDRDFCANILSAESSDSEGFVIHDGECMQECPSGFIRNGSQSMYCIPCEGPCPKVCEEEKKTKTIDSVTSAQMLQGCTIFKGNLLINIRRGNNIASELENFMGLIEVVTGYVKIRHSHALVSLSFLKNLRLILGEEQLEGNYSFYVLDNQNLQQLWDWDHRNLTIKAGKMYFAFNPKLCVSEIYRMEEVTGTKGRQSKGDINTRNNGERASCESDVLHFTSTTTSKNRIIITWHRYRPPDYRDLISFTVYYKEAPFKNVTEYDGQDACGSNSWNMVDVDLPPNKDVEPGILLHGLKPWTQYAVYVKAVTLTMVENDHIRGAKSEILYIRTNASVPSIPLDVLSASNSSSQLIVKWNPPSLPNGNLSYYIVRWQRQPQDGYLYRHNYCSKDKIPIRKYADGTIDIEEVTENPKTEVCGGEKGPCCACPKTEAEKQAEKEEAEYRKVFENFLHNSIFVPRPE
Sequence of Insulin-like growth factor 1 receptor (Homo sapiens) (P08069 741-1367 limits assumed): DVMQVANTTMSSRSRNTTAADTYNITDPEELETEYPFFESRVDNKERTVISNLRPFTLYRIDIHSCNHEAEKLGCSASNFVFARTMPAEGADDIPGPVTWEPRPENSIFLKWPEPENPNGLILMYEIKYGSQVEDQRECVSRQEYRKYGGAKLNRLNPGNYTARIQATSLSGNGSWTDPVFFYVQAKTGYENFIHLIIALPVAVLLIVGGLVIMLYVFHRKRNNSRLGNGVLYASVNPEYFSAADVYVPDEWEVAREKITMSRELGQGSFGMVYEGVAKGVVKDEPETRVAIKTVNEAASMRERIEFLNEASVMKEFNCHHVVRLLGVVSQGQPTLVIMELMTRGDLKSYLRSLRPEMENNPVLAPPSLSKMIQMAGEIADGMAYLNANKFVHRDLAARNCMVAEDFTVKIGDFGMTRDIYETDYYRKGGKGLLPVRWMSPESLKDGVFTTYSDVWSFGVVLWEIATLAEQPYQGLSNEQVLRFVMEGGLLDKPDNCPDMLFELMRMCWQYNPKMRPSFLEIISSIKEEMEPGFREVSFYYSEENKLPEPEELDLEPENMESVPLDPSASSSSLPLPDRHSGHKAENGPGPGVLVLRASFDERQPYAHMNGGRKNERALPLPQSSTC
Sequence of Insulin receptor-related protein (Homo sapiens) (P14616 27-742 limits assumed): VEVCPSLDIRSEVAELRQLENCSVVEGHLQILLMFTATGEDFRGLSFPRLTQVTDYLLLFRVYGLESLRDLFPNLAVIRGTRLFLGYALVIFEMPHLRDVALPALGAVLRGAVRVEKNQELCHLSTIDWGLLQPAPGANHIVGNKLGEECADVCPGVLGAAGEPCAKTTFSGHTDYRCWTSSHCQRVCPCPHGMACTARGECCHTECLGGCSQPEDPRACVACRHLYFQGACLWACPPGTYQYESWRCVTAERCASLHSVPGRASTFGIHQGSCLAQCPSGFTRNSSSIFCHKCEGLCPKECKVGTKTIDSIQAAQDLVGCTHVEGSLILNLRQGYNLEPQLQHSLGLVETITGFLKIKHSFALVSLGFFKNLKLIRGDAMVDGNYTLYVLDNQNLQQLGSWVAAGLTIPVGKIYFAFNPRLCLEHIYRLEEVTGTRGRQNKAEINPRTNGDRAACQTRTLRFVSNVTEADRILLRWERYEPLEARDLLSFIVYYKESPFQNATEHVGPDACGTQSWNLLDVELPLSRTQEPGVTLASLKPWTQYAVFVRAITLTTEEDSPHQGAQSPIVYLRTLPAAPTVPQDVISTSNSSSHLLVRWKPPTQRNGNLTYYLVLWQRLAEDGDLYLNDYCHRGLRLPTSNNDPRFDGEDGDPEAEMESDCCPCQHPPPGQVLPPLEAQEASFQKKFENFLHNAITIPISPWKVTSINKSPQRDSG
Sequence of Insulin receptor-related protein (Homo sapiens) (P14616 747-1297 limits assumed): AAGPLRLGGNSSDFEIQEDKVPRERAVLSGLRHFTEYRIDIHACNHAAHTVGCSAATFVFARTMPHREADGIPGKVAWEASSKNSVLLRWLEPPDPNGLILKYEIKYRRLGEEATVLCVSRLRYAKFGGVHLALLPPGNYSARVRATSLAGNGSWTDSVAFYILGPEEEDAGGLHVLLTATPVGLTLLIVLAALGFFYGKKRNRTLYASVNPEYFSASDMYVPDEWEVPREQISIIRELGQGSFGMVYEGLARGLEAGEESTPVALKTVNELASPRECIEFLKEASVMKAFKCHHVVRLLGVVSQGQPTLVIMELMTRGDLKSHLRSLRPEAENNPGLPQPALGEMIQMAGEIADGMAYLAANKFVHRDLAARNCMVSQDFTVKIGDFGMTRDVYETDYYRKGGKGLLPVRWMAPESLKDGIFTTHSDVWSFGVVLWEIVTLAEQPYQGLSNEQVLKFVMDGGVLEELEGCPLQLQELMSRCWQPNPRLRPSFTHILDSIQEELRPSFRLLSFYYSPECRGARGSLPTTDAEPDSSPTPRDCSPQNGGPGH
Sequence of Interleukin-1 receptor-associated kinase 1 (Homo sapiens) (P51617 whole entry, looked up): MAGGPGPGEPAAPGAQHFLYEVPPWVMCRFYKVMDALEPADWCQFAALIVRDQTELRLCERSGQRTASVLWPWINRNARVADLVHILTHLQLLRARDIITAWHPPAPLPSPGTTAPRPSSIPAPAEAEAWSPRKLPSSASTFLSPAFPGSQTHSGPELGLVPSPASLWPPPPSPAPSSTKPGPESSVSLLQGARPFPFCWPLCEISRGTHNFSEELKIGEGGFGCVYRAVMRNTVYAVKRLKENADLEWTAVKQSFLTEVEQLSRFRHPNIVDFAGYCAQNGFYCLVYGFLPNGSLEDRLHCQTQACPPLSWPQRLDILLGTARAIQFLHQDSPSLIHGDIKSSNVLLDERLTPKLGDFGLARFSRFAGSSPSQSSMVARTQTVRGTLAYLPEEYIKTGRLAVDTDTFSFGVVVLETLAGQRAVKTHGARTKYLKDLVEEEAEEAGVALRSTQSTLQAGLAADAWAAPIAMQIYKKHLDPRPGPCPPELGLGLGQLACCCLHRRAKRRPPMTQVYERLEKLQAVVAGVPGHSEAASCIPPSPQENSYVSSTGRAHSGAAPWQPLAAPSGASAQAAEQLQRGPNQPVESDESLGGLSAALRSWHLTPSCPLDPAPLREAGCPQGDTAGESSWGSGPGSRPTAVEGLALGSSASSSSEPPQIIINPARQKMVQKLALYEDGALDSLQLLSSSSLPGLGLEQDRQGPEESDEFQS
Sequence of Insulin receptor (Homo sapiens) (P06213 28-758 limits assumed): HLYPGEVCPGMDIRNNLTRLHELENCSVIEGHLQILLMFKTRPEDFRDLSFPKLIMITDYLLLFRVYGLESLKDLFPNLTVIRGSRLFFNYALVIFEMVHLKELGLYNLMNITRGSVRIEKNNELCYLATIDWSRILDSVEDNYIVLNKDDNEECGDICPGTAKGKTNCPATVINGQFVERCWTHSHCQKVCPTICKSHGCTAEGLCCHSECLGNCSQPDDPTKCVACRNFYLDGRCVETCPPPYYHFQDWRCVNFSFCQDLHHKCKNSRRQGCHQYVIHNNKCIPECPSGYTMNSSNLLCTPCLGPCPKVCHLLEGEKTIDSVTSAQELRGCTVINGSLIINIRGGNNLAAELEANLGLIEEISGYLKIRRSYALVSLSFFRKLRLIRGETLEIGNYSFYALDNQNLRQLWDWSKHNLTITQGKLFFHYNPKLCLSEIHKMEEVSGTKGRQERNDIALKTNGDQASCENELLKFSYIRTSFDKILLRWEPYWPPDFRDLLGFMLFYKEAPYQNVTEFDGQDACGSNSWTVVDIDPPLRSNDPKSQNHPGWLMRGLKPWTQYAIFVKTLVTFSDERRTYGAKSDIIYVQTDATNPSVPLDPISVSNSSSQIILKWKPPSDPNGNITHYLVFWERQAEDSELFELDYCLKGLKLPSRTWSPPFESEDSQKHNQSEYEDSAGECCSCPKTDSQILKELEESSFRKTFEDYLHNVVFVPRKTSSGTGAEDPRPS
Sequence of Insulin receptor (Homo sapiens) (P06213 763-1382 limits assumed): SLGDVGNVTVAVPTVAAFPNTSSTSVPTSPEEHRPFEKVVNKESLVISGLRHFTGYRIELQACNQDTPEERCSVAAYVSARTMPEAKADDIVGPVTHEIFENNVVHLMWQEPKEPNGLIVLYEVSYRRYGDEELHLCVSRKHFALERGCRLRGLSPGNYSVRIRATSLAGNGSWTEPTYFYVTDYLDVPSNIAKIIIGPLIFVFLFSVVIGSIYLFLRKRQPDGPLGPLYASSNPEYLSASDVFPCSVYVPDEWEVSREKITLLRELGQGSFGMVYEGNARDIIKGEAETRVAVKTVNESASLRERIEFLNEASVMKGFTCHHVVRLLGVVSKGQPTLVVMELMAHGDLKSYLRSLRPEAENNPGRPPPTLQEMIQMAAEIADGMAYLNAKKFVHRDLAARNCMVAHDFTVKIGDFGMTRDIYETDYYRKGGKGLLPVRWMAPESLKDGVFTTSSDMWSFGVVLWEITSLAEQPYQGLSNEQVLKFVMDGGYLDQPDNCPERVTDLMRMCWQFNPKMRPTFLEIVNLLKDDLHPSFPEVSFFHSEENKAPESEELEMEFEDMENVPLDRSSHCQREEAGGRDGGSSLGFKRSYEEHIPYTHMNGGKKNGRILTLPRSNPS

Row | SMILES | residual activity [1] [%] | residual activity [2] [%] | residual activity [3] [%] | residual activity [4] [%] | residual activity [5] [%] | residual activity [6] [%] | residual activity [7] [%] | residual activity [8] [%] | residual activity [9] [%] | residual activity [10] [%] | residual activity [11] [%] | residual activity [12] [%] | residual activity [13] [%] | residual activity [14] [%] | residual activity [15] [%] | residual activity [16] [%] | residual activity [17] [%] | residual activity [18] [%] | residual activity [19] [%] | residual activity [20] [%]
1 | Cc1nc2cc3nc(-c4cccs4)cnc3cc2n1C | 87 | 98 | 118 | 115 | 106 | 125 | 106 | 106 | 106 | 117 | 101 | 106 | 95 | 110 | 90 | 111 | 70 | 130 | 100 | 108
2 | CC[n+]1c(/C=C/N(C)c2ccccc2)n(-c2ccccc2)c2ccc(-c3nc4ccccc4s3)cc21 | 68 | 80 | 102 | 97 | 86 | 92 | 93 | 105 | 102 | 107 | 86 | 100 | 92 | 96 | 92 | 113 | 78 | 111 | 87 | 101
3 | Cn1cnc2cc3c(Nc4cccc(Br)c4)ncnc3cc21 | 63 | 86 | 85 | 109 | 90 | 92 | 104 | 95 | 94 | 102 | 103 | 102 | 100 | 102 | 73 | 77 | 46 | 125 | 78 | 104
4 | CO[C@H]1C[C@@H]2CC[C@@H](C)[C@@](O)(O2)C(=O)C(=O)N2CCCC[C@H]2C(=O)O[C@H]([C@H](C)C[C@@H]2CC[C@@H](O)[C@H](OC)C2)CC(=O)[C@H](C)/C=C(\C)[C@@H](O)[C@@H](OC)C(=O)[C@H](C)C[C@H](C)/C=C/C=C/C=C/1C | 55 | 82 | 78 | 96 | 74 | 121 | 148 | 104 | 124 | 107 | 89 | 92 | 101 | 74 | 71 | 107 | 154 | 126 | 99 | 101
5 | COc1cccc(-c2cc(=O)c3ccccc3o2)c1N | 95 | 104 | 93 | 93 | 97 | 105 | 97 | 125 | 109 | 109 | 94 | 96 | 92 | 98 | 96 | 109 | 94 | 106 | 91 | 108
6 | O=C1NC(=O)c2c1c1c3ccccc3[nH]c1c1[nH]c3cc(Br)ccc3c21 | 54 | 100 | 98 | 96 | 99 | 89 | 71 | 77 | 100 | 99 | 88 | 103 | 95 | 106 | 107 | 92 | 76 | 97 | 84 | 102
7 | Oc1c2ccccc2c2c3c(cccc13)N=N2 | 11 | 88 | 74 | 92 | 49 | 57 | 21 | 78 | 43 | 81 | 47 | 70 | 26 | 69 | 42 | 36 | 11 | 102 | 51 | 67
